Laboratory results from PubChem BioAssay.
Activity calls are given as the source filed them. Unless noted, no rule for the calls is given here.

Tests used:
[1] = A549 cell viability effects, profiling panel, calcein-AM fluorescence, 48 h, basal (AID 1162); conditions: higher = more signal; also: test concentration not given here
[2] = adipocyte viability effects, profiling panel, cell-based, 3T3-L1 adipocytes, calcein-AM fluorescence, 48 h, basal (AID 1163); conditions: 3T3-L1 adipocytes viability, higher = more signal; also: test concentration not given here
[3] = HepG2 cell viability effects, profiling panel, calcein-AM fluorescence, 48 h, basal (AID 1164); conditions: higher = more signal; also: test concentration not given here
[4] = MM1S cell viability effects, profiling panel, calcein-AM fluorescence, 48 h, basal (AID 1165); conditions: higher = more signal;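 also: viability of MM1S multiple myeloma cells under basal unstimulated conditions; test concentration not given here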
[5] = basal RPMI8226 viability, no added stimulus, profiling panel, cell-based, calcein-AM fluorescence, 48 h, PK04 Diversity Set (AID 1166); conditions: RPMI8226 myeloma viability, higher = more signal;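 also: cells grown under basal conditions without added stimulus; test concentration not given here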
[6] = basal HepG2 mitochondrial membrane potential changes, profiling panel, cell-based, JC-1 fluorescence, 24 h, 100 nL compound (AID 1167); conditions: higher = more signal; also: test concentration not given here
[7] = basal 3T3-L1 adipocyte mitochondrial potential changes, profiling panel, cell-based, JC-1 fluorescence, 3T3-L1 adipocytes, 24 h, 100 nL compound (AID 1168); conditions: JC-1 mitochondrial fluorescence, higher = more signal, called active from +8 up or from −8 down; also: test concentration not given here
[8] = basal RPMI8226 mitochondrial membrane potential changes, profiling panel, cell-based, JC-1 fluorescence, 24 h, 100 nL compound (AID 1169); conditions: RPMI8226 myeloma, JC-1 mitochondrial potential fluorescence, higher = more signal; also: test concentration not given here
[9] = basal MM1S mitochondrial membrane potential changes, profiling panel, cell-based, JC-1 fluorescence, 24 h, 100 nL compound (AID 1170); conditions: higher = more signal; also: test concentration not given here
[10] = A549 lung cancer cell viability effects, profiling panel, resazurin fluorescence, 24 h, PK04 Diversity Set (AID 1171); conditions: higher = more signal, called active from +8 up or from −8 down; also: test concentration not given here
[11] = HepG2 liver cancer cell viability effects, profiling panel, resazurin fluorescence, 24 h, PK04 Diversity Set (AID 1172); conditions: higher = more signal; also: test concentration not given here
[12] = basal S. cerevisiae growth modulation, no modifier, primary screen, OD600, strain BY4716, 24 h, basal condition (AID 1173); conditions: OD600, 24 h, higher = more signal, called active from +8 up or from −8 down
[13] = MM1S myeloma cell viability, profiling panel, resazurin fluorescence, basal, 24 h, PK04 Diversity Set (AID 1174); conditions: higher = more signal, called active from +8 up or from −8 down;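 also: MM1S multiple myeloma cell line; test concentration not given here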
[14] = biological target: Dihydroorotate dehydrogenase (quinone), mitochondrial (Plasmodium falciparum (isolate 3D7)) (UniProt Q08210); experiment: PfDHODH enzyme inhibitors, primary screen, biochemical, C-terminal His tag, absorbance 600 nm (AID 1175); conditions: DCIP absorbance 600 nm, higher = more signal, called active from +8 up or from −8 down;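 also: recombinant parasite enzyme with a five histidine tag at its C terminus; test concentration not given here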
[15] = P. aeruginosa biofilm formation inhibitors, primary screen, strain PAO1, LB-PBS medium, absorbance 600 nm (AID 1176); also: test concentration not given here; conditions: P. aeruginosa PAO1 growth/biofilm, A600, 12 h; higher = more signal
[16] = S. cerevisiae RM11-1a growth modifiers, primary screen, strain RM11-1a, OD600, basal, 24 h (AID 1177); conditions: OD600, 24 h, higher = more signal, called active from +8 up or from −8 down;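 also: cultures grown under basal conditions with no added stressor; test concentration not given here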
[17] = E. coli acrAB mutant growth effects, primary screen, E. coli filamentation inducers, strain DRC39, OD650, 24 h (AID 1178); conditions: higher = more signal, called active from +8 up or from −8 down;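 also: growth measured as culture turbidity by optical density at 650 nm; test concentration not given here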
[18] = E. coli acrAB mutant growth effects, primary screen, E. coli filamentation inducers, strain DRC39, OD650, 48 h (AID 1179);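 also: screen aims at cell division blockers that make cells filament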; conditions: E. coli DRC39 delta-acrAB growth, higher = more signal, called active from +8 up or from −8 down
[19] = RPMI8226 myeloma cell viability, profiling panel, resazurin fluorescence, basal, 24 h, PK04 Diversity Set (AID 1180); conditions: higher = more signal;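 also: RPMI8826 multiple myeloma cell line at 5000 cells per well; test concentration not given here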
[20] = biological target: E3 ubiquitin-protein ligase XIAP (Homo sapiens) (UniProt P98170); experiment: XIAP binders, primary screen, biophysical, small-molecule microarray, fluorescence 635 nm (AID 1181); conditions: small-molecule microarray binding, higher = more signal;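 also: score merges 667 nm emission and signal to noise over triplicate slides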
Sequence of E3 ubiquitin-protein ligase XIAP (Homo sapiens) (P98170 whole entry, looked up): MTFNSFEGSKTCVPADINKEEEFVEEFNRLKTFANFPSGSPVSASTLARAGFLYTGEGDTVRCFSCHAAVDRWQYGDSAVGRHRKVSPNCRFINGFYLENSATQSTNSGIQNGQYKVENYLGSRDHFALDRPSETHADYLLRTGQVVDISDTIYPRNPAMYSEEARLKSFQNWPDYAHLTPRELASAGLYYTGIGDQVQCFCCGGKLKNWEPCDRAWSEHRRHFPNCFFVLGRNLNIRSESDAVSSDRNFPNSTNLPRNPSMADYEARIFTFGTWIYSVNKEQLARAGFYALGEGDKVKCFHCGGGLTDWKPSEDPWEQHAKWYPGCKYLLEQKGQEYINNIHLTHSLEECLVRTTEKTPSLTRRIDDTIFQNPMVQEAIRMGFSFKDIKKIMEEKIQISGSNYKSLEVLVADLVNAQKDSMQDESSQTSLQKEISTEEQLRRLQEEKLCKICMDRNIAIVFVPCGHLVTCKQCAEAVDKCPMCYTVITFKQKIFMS

Sequence of Dihydroorotate dehydrogenase (quinone), mitochondrial (Plasmodium falciparum (isolate 3D7)) (Q08210 whole entry, looked up): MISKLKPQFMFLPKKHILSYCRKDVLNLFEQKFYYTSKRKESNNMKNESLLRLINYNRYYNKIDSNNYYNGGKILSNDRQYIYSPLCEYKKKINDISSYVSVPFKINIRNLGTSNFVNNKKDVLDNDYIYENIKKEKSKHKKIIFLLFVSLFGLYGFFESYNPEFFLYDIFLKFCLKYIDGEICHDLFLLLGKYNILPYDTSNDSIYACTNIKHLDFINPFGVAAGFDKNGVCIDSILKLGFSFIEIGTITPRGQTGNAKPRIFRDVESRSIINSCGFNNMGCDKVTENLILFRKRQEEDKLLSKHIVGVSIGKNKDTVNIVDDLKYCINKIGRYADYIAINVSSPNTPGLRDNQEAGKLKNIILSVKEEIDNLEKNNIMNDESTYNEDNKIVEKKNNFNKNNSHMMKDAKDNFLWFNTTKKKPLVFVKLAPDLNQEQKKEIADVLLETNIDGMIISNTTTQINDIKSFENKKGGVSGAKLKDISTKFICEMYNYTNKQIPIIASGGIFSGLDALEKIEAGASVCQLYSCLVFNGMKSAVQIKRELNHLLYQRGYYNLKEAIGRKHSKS

| SMILES | z-score [1] | z-score [2] | z-score [3] | z-score [4] | z-score [5] | z-score [6] | z-score [7] | z-score [8] | z-score [9] | z-score [10] | z-score [11] | z-score [12] | z-score [13] | composite z-score [14] | z-score [15] | z-score [16] | z-score [17] | z-score [18] | z-score [19] | composite z-score [20] |
| --- | --- | --- | --- | --- | --- | --- | --- | --- | --- | --- | --- | --- | --- | --- | --- | --- | --- | --- | --- | --- |
| COC(=O)[C@@]1(Cc2ccc(OC)cc2)[C@H]2c3cc(C(=O)N4CCCC4)n(Cc4ccc(S(C)(=O)=O)cc4)c3C[C@H]2CN1C(=O)c1ccccc1 | -0.112 | 0.842 | 0.47 | 0.137 | -0.403 | 2.63 | -0.606 (inactive) | -0.7 | -1.15 | 0.105 (inactive) | -0.707 | 0.63 (inactive) | -0.389 (inactive) | -1.16 (inactive) | 0.122 (inactive) | 0.115 (inactive) | -0.867 (inactive) | -0.113 (inactive) | -0.84 | 0.721 |
| O=C1C2C=CC(C(O)C=Cc3ccc([N+](=O)[O-])cc3)N(Nc3ccccc3)C2C(=O)N1c1ccccc1 (stereo not given) | 2.48 | -0.123 | 1.28 | 0.0385 | -0.0477 | -0.0526 | -1.19 (inactive) | -0.175 | -0.951 | -0.102 (inactive) | -0.392 | -2.88 (inactive) | -1.44 (inactive) | -0.162 (inactive) | 1.1 (inactive) | -0.0358 (inactive) | -0.125 (inactive) | 0.242 (inactive) | 0.185 | -0.0103 |
| COC(=O)C(CC#Cc1ccc2c(c1)[C@]1(C(=O)N2)[C@H](c2ccc(OCCO)cc2)N2[C@H](c3ccccc3)[C@H](c3ccccc3)OC(=O)[C@H]2[C@@H]1C(=O)N1CCN(c2ncccn2)CC1)C(=O)OC | -0.824 | -0.661 | 0.228 | -0.966 | -3.72 | -1.01 | 0.525 (inactive) | -1 | -1.55 | 0.352 (inactive) | -0.175 | 1.96 (inactive) | -0.382 (inactive) | -6.39 (inactive) | 3.09 (inactive) | 1.79 (inactive) | 0.452 (inactive) | 0.152 (inactive) | -2.63 | 0.0651 |
| NC(=O)NCC#Cc1ccc2c(c1)[C@]1(C(=O)N2)[C@H](C(=O)N2CCN(c3ncccn3)CC2)[C@H]2C(=O)O[C@H](c3ccccc3)[C@H](c3ccccc3)N2[C@@H]1c1ccc(OCCO)cc1 | 0.0404 | -0.33 | -1.12 | -0.444 | 0.86 | -1.95 | 1.54 (inactive) | -0.504 | -0.445 | 0.75 (inactive) | 0.906 | 2.6 (inactive) | 0.0294 (inactive) | -0.238 (inactive) | 1.91 (inactive) | 3.91 (inactive) | 0.436 (inactive) | -0.114 (inactive) | 0.0901 | -0.202 |
| COC(=O)c1c2oc(c1C(=O)OC)C(=O)N1CCC[C@H]1Cn1nncc1CN(Cc1ccccc1)C(=O)N[C@H](CO)CC2 | -0.0989 | -0.723 | 0.436 | 0.829 | 0.394 | 0.488 | 0.172 (inactive) | -0.136 | -0.882 | 0.744 (inactive) | 0.744 | -3.62 (inactive) | -0.0795 (inactive) | 0.453 (inactive) | -0.0513 (inactive) | 0.738 (inactive) | 0.663 (inactive) | 0.836 (inactive) | 0.343 | -0.0832 |
| [N-]=[N+]=NCc1ccccc1[C@@H]1OC(c2ccc(OCCCO)cc2)=N[C@]1(Cc1ccccc1)C(=O)NCCN1CCOCC1 | 0.239 | 1.09 | 0.91 | -0.887 | 0.185 | 1.14 | 0.69 (inactive) | -0.191 | 0.424 | 1.26 (inactive) | -0.195 | -0.559 (inactive) | 0.162 (inactive) | 1.16 (inactive) | -0.279 (inactive) | 1.89 (inactive) | 2.23 (inactive) | 0.528 (inactive) | -0.0015 | -0.0125 |
| COCCOC(=O)N1C(=O)[C@@]2(c3cc(C#CCC(C(=O)OC)C(=O)OC)ccc31)[C@H](C(=O)NC[C@H](O)c1ccccc1)[C@H]1C(=O)O[C@H](c3ccccc3)[C@H](c3ccccc3)N1[C@@H]2c1ccc(O)cc1 | 0.395 | 0.408 | 1.26 | -0.99 | -1.74 | 0.126 | -0.489 (inactive) | -0.39 | -0.491 | -0.227 (inactive) | 0.442 | 1.14 (inactive) | 0.73 (inactive) | -2.68 (inactive) | 1.1 (inactive) | 1.24 (inactive) | 0.35 (inactive) | 0.644 (inactive) | -1.4 | -0.096 |
